These results are taken from PubChem BioAssay (Tox21).

A short description of assay [1]: qHTS assay to identify aromatase inhibitors - cell viability counter screen (AID 743084).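 Also: cells stimulated with testosterone during compound exposure; nearly all actives have a fitted effect of over 55% in size.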 Also: potency is read from the fitted curve at half-maximal effect. In general terms: qHTS replaces the single test concentration by a dilution series.
The target of assay [2] is Aryl hydrocarbon receptor (Homo sapiens) (UniProt P35869). As to the kind of experiment: qHTS assay to identify small molecule that activate the aryl hydrocarbon receptor (AhR) signaling pathway (AID 743085).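 Also: HG2L7.5c1 human HepG2 liver cells with stably integrated DRE-driven firefly reporter; series mostly up to about 70 µM; nearly all actives have a fitted effect of over 15% in size.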 The gist of the method:
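HepG2 cells (HG2L7.5c1) stably carrying a firefly luciferase reporter driven by 20 dioxin responsive elements were exposed to compound for 24 h at 37C after a 5 h settling period; luminescence rise (ONE-Glo) indicated activation.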

In assay [3] the target is Peroxisome proliferator-activated receptor gamma (Homo sapiens) (UniProt P37231). As to the kind of experiment: qHTS assay to identify small molecule agonists of the peroxisome proliferator-activated receptor gamma (PPARg) signaling pathway (AID 743094; active = well fitted activation curve with a large enough effect in the signal ratio in the repeat runs, not every such curve was filed as active; the % refers to the signal ratio). The gist of the method: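 HEK293H PPARg-bla cells, 5 h settle at 37C/5% CO2; compound (DMSO) 17 h, 37C; B/G FRET substrate 1 h RT; fluorescence intensity read-out. qHTS format.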
Peroxisome proliferator-activated receptor gamma (Homo sapiens), sequence (P37231 whole entry, looked up): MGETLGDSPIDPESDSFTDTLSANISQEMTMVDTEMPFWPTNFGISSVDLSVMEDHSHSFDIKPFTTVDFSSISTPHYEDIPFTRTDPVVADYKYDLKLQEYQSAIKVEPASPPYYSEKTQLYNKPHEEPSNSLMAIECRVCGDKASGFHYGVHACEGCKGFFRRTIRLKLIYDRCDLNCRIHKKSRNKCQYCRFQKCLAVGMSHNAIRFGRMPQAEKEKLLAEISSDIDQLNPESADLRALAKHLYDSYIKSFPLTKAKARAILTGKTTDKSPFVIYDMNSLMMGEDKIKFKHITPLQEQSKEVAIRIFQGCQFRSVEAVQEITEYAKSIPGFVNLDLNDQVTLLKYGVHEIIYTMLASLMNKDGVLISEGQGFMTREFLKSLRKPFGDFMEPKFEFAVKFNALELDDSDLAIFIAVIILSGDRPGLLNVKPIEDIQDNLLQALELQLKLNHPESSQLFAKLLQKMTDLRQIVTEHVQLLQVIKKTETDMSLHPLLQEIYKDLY

Assay [4] can be described thus: qHTS assay to identify small molecule antagonists of the peroxisome proliferator-activated receptor gamma (PPARg) signaling pathway - cell viability counter screen (AID 743194). Also: nearly all actives have a fitted effect of over 55% in size. Also: potency is read from the fitted curve at half-maximal effect. The conditions noted are these: Potency: co-treated with 50 nM rosiglitazone unless noted. The gist of the method:
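PPARg-UAS-bla HEK293H cells were plated, rested 5 h at 37 C, then treated with compounds plus rosiglitazone (50 nM final) for 17 h at 37 C; viability was then read by CellTiter-Glo luminescence after 30 min at room temperature.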

Assay [5] can be described thus: qHTS assay for small molecule activators of the heat shock response signaling pathway (AID 743210; active = well fitted activation curve with a large enough effect in the signal ratio in the repeat runs, with a control signal flat, not every such curve was filed as active; the % refers to the signal ratio; also: potency is read from the fitted curve at half-maximal effect;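 as to activation: HeLa cells with beta-lactamase reporter driven by heat shock elements; series mostly up to about 63 µM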). The gist of the method: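 Activation of heat shock element-controlled beta-lactamase expression is measured in HeLa cells by LiveBLAzer FRET fluorescence, with compound exposure lasting 5 h at 37 C and substrate loading 2.5 h at room temperature.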
Assay [6] can be described thus: qHTS assay to identify small molecule that activate the aryl hydrocarbon receptor (AhR) signaling pathway - cell viability counter screen (AID 743086). Also: nearly all actives have a fitted effect of over 45% in size. Also: potency is read from the fitted curve at half-maximal effect. The gist of the method: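 HepG2-AhR-luc (HG2L7.5c1) cells, 4000/well, were preincubated 5 h at 37C, exposed to compound in qHTS format for 24 hr at 37C, then given CellTiter-Fluor for 30 min; viability was read as fluorescence in the reporter wells.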

Assay [7] in a line: qHTS assay for small molecule agonists of the antioxidant response element (ARE) signaling pathway - cell viability counter screen (AID 743203; calls by dose curve; also: nearly all actives have a fitted effect of over 55% in size; also: potency is read from the fitted curve at half-maximal effect). The gist of the method: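 Luminescence read-out (CellTiter-Glo, 30 min at room temperature) measured cell viability in the same wells as the ARE beta-lactamase reporter. HepG2 ARE-bla cells were treated with compounds for 16 hrs at 37C/5% CO2.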

The nature of assay [8]: qHTS assay for small molecule activators of the heat shock response signaling pathway - cell viability counter screen (AID 743209). Also: nearly all actives have a fitted effect of over 50% in size. Also: potency is read from the fitted curve at half-maximal effect. Put shortly:
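HSE-bla HeLa; 1500 cells/well; overnight 37 C, 5% CO2; compound 5 h 37 C; LiveBLAzer B/G substrate 2.5 h RT; CellTiter-Glo 30 min RT; luminescence.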

A short description of assay [9]: qHTS assay for small molecule agonists of the antioxidant response element (ARE) signaling pathway (AID 743202; active = well fitted activation curve with a large enough effect in the signal ratio in the repeat runs, not every such curve was filed as active; the % refers to the signal ratio; also: potency is read from the fitted curve at half-maximal effect). The gist of the method:
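Steps: seed ARE-bla HepG2 cells (2,000/well); incubate 5 h at 37 C; add compounds by pin tool; incubate 16 h at 37 C; add FRET substrate; read fluorescence after 2 h at RT.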

For assay [10], the target named is Peroxisome proliferator-activated receptor gamma (Homo sapiens) (UniProt P37231). The assay is described as follows: qHTS assay to identify small molecule antagonists of the peroxisome proliferator-activated receptor gamma (PPARg) signaling pathway (AID 743191; calls by dose curve; also: nearly all actives have a fitted effect of over 30% in size; also: potency is read from the fitted curve at half-maximal effect). The gist of the method:
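GeneBLAzer PPARg UAS-bla HEK293H cells carrying a UAS-driven beta-lactamase reporter were plated at 3000 cells/well, preincubated 5 h at 37C, then given compound for 17 h at 37C; LiveBLAzer B/G FRET substrate was read after 1 h at room temperature.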

Where “and” joins values, the source holds several entries; their conditions need not be identical. Equal entries are not always repeated. Records with an inconclusive call do not appear. A structure can be active in one record and inactive in another. Calls of active or inactive are those of the source. Unless noted, calls follow the shape of the dose curve; as a rule, active = well fitted curve in the direction sought with a large enough effect in the repeat runs; inconclusive = weak or mixed curves; inactive = no such curve, though single readings can be large; an effect the other way counts as inactive or inconclusive.

Aryl hydrocarbon receptor (Homo sapiens), sequence (P35869 whole entry, looked up): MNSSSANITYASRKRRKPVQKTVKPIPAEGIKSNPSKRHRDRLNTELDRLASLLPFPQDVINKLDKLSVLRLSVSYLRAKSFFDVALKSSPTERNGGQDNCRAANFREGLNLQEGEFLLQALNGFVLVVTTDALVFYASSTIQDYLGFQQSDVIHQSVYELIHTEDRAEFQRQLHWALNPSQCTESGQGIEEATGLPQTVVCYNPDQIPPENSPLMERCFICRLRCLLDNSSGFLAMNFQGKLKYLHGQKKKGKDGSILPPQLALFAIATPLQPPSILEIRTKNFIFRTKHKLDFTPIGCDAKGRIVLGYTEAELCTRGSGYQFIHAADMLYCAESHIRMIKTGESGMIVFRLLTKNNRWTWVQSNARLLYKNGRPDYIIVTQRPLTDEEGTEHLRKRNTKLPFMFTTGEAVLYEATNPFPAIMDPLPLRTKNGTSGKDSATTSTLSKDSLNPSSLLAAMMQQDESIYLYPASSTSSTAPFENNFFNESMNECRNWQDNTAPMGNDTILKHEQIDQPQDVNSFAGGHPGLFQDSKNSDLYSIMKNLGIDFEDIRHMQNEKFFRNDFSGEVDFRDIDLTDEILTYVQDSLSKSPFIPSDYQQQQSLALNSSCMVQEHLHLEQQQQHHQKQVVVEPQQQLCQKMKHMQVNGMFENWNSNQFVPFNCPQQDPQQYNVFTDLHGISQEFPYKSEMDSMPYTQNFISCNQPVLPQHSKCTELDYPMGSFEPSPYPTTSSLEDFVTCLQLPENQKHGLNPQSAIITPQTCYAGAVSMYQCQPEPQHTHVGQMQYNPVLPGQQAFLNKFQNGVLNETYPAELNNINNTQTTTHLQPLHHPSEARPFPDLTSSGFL

For the compound `C[C@]12CC[C@@H]3c4ccc(OC(=O)N(CCCl)CCCl)cc4CC[C@H]3[C@@H]1CC[C@@H]2O`, the Potency result in assay [1], in assay [2], in assay [3], in assay [4] and in assay [5] was “inactive” each time.

As to `CC(=O)[O-].CC(=O)[O-].[Hg+2]`, the Potency in assay [1] was 3.86 µM (active); in assay [6], 7.7 µM (active); in assay [4] it was 0.977 µM (active); in assay [7], 1.22 µM (active); in assay [8], 1.38 µM (active). Also, the Potency result in assay [2] was “inactive”.

Turning to `CC(C)CCCCCCCOP(=O)(Oc1ccccc1)Oc1ccccc1`, the Potency entry in [1], in assay [2], in assay [3], in [4], in assay [7] and in [8] was “inactive” each time. Also, the Potency entry in assay [5] was “inactive”.

With `CN(C)C1CSSSC1`, the Potency entry in assay [1], in [2], in [3], in [4], in assay [7] and in [8] was “inactive” each time. The Potency entry in assay [5] was “inactive”. For the same compound, in assay [9], the Potency is 34.3 µM (active).

Turning to `Clc1ccc(-c2ccc(Cl)c(Cl)c2Cl)c(Cl)c1Cl`, the Potency entry in [1], in [2], in assay [3], in assay [10] and in assay [8] was “inactive” in each case.

`CCCCCCCCCCCCBr`: the Potency entry in [1], in assay [2], in [6], in assay [10], in [4] and in assay [8] was “inactive” throughout. The Potency result in [5] was “inactive”.

Consider `CN(C)[C@@H]1C(=O)C(C(N)=O)=C(O)[C@@]2(O)C(=O)C3=C(O)c4c(O)ccc(Cl)c4[C@@](C)(O)[C@H]3C[C@@H]12`, for which the Potency result in [1], in [2], in assay [6], in assay [7] and in assay [8] was “inactive” in each case.

`BrCBr`: the Potency entry in assay [1], in assay [2], in assay [3], in [4], in assay [9] and in [7] was “inactive” throughout. For the same compound, the Potency result in assay [8] and in assay [5] was “inactive” throughout.

As to `CC[C@H](C)[C@H]1O[C@]2(C=C[C@@H]1C)C[C@@H]1C[C@@H](C/C=C(\C)[C@@H](O[C@H]3C[C@H](OC)[C@@H](O[C@H]4C[C@H](OC)[C@@H](O)[C@H](C)O4)[C@H](C)O3)[C@@H](C)/C=C/C=C3\CO[C@@H]4[C@H](O)C(C)=C[C@@H](C(=O)O1)[C@]34O)O2`, the Potency entry in [1] was “inactive and 18.1 µM (active)”; in assay [6], “inactive and 11.4 µM (active)”; in assay [4] it was 9.15 µM (active); in assay [7] it was 11.4 µM (active); in assay [8], 12.9 µM (active). The Potency result in assay [2] and in [5] was “inactive” each time.

Take `CCCCCCCCCCCCCCC(Br)C(=O)O` (configuration not stated): the Potency result in assay [1], in assay [2] and in assay [6] was “inactive” each time. Besides, the Potency in assay [8] was 24.5 µM (active).

`CC(=O)[O-].CC(=O)[O-].O.O.[Cd+2]`: the Potency is 42.7 µM (active) in assay [1], 2.69 µM (active) in assay [6] and 0.214 µM (active) in assay [7]. Besides, the Potency result in assay [2] was “inactive”.

For `CC(C)(C)c1cc([N+](=O)[O-])cc(C(C)(C)C)c1O`, the Potency is 21.7 µM (active) in assay [1] and 6.16 µM (active) in assay [4]. The Potency entry in [2], in assay [3], in [10], in assay [9], in [8] and in [5] was “inactive” each time.

Consider `CN(C)CCc1c[nH]c2ccc(O)cc12`, for which the Potency entry in assay [1], in assay [2], in [3], in assay [10], in assay [4] and in assay [7] was “inactive” in each case. The Potency result in assay [8] is “inactive”. The Potency in assay [5] is 59.7 µM (active).

Take `CCN(CC)C(=S)[S-].CCN(CC)C(=S)[S-].[Zn+2]`: the Potency in assay [1] was 0.096 µM (active); in assay [4] it was 2.17 µM (active); in assay [7], 3.82 µM (active). For the same compound, the Potency result in [2] and in assay [6] was “inactive” each time.

With `O=c1[nH]c2ccccc2n1C1CCN(CCCC(c2ccc(F)cc2)c2ccc(F)cc2)CC1`, the Potency is 54.5 µM (active) in assay [1]; 34.7 µM (active) in [10]; 24.5 µM [setting not given] (active) in assay [4]; 24.3 µM (active) and 33.5 µM (active) in [7]; 24.5 µM (active) and 13.3 µM (active) in assay [8]. In addition, the Potency result in assay [6] and in assay [3] was “inactive” each time.

With `Fc1cccc(Cl)c1CCl`, the Potency entry in assay [1], in [6], in assay [3], in [10], in [4] and in assay [7] was “inactive” in each case. The Potency entry in assay [8] and in assay [5] was “inactive” throughout.

As for `[Hg+2].[I-].[I-]`, the Potency is 6.86 µM (active) in assay [1], 8.71 µM (active) in assay [4], 9.69 µM (active) in [7] and 27.5 µM (active) in assay [8]. Further, in assay [2], the Potency result was “inactive”.
